# In paper PMC5540273 (PLoS ONE, 2017):
# Experiments:
# Conditions in all cases: concentration: 1 μM, replicates: in singlicate; n = 1
# [1] = test system: AURKC
# [2] = test system: AXL
# [3] = test system: T1, BIKE
# T1 construct: gene BMP2K
# [4] = test system: BLK
# [5] = test system: BMPR1A
# [6] = test system: BMPR1B
# [7] = test system: BMPR2
# [8] = test system: BMX
# [9] = test system: BRAF
# [10] = test system: T2, BRK
# T2 construct: gene PTK6
# 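Note: KINOMEscan kinase panel screen.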
SMILES,%Inh [1],%Inh [2],%Inh [3],%Inh [4],%Inh [5],%Inh [6],%Inh [7],%Inh [8],%Inh [9],%Inh [10]
CC(C)(C)OC(=O)NC1CCCN(c2cc(-c3ccc4c(N)n[nH]c4c3)nc(N)n2)C1 (centres unmarked) [GSK2286096],53%,5%,10%,0%,0%,0%,0%,8%,16%,13%
Fc1cccc(COc2ccc(Nc3ncnc4nn5ccccc5c34)cc2Cl)c1 [GW689066],6%,0%,15%,57%,0%,0%,4%,5%,0%,0%
COC(=O)c1cccc(NC(=O)NCCNc2ccnc(Nc3ccc(F)cc3)n2)c1 [GSK1379883],32%,5%,22%,0%,0%,0%,0%,21%,0%,24%
Cl.c1ccc(Cn2ncc3cc(Nc4ncnc5ccccc45)ccc32)cc1 [GW273749],0%,0%,0%,17%,0%,0%,0%,0%,0%,0%
CN1c2ccc(-c3ccc(C(=O)NCCO)cc3)cc2-c2[nH]ncc2S1(=O)=O,9%,17%,10%,26%,19%,16%,0%,13%,19%,0%
